From PubChem BioAssay (EPA / NIEHS)
“And” between values parts separate entries of the source, which are not always exact repeats. Identical values can stand only once. Records with an inconclusive call do not appear. The source holds several records for some structures; these can differ, active in one and inactive in another. The source made the active and inactive calls. Rule for the calls: active = hit-call score of the fitted dose curve at least 0.9, where 1 is the maximum; inconclusive = response in the unintended direction; inactive = score below 0.9.

Target: Cellular tumor antigen p53 (Homo sapiens) (UniProt P04637)
Assay: TOX21_p53_BLA_p2_ratio: Tox21 HCT-116 p53 Agonism Beta-lactamase Assay, Ratio, Phase 2 (AID 2283592)
From the text: TOX21_p53_BLA_p2 is a cell-based, single-readout assay that uses HCT116, a human intestinal cell line, […] in a 1536-well plate.TOX21_p53_BLA_p2_ratio is an assay readout measuring reporter gene via receptor activity and designed using inducible reporter (beta lactamase induction) detected with GAL4 b-lactamase reporter gene. The signal is derived from the ratio of cleaved (ch2) to uncleaved (ch1) reporter gene substrate used as the measure of target activity.Data from the assay component TOX21_p53_BLA_p2_ratio was analyzed into 1 assay endpoint. This assay endpoint, TOX21_p53_BLA_p2_ratio, was analyzed in the positive analysis fitting direction relative to DMSO as the negative control and baseline of activity. Using a type of inducible reporter, gain-of-signal activity can be used to understand changes in the reporter gene as they relate to the gene TP53. Furthermore, this assay endpoint can be referred to as a primary readout, because this assay has produced multiple assay endpoints and this ratio serves a reporter gene function to understand target activity. To generalize the intended target to other relatable targets, this assay endpoint is annotated to the DNA binding intended target family, where the subfamily is tumor suppressor.
Thawing Method: Place 14 mL of pre-warmed thaw medium into a 15 mL of conical tub. Remove the vial of cells to be thawed from liquid nitrogen and thaw rapidly by placing at 37C in a water bath with gentle agitation for 1-2 minutes. Decontaminate the vial by wiping with 70% ethanol before opening in a biological safety cabinet. Transfer the vial contents drop-wise into 14 mL of thaw medium in a sterile 15-mL conical tub. Centrifuge cells at 900 rpm for 4 minutes and resuspend in thaw medium. Transfer contents to the T75 tissue culture flask containing Thaw Medium and place flask in a humidified 37C/5% CO2 incubator. Switch to growth medium at first passage.Propagation Method: Aspirate medium, rinse once in DPBS, add 0.25% Trypsin/EDTA and swirl to coat the cell evenly. Add an equal volume of Growth Medium to inactivate Trypsin after 2-3 minutes incubation at 37C. Centrifuge cells at 900 rpm for 4 minutes and resuspend in growth medium. Cell should be passage or fed at least twice a week.Assay Protocol: Harvest cells from culture in growth medium and resuspend in assay medium. 2.2 Dispense 4000 cells/5 uL/well into 1536-well black/clear bottom plates using a Multidrop dispenser. After the cells were incubated at 37C for 5 hours, 23 nL of compounds dissolved in DMSO were transferred to the assay plate by a PinTool resulting in a 217-fold dilution. Incubate the plates for 16 hours at 37C, 5% CO2. Add 1 uL of 6X LiveBLAzer FRET B/G (CCF4-AM) Substrate Mixture to each well using a BioRAPTR dispenser and incubate the plates at room temperature for 2 hours. Measure fluorescence intensity at 460 and 530 nm emission and 405 nm excitation by an Envision detector. Data is expressed as the ratio of 460nm/530nm emissions. Add 4 uL of Cell-titer Glo to each well using BioRAPTR and incubate the plates at room temperature for 2 hours. Measure fluorescence intensity by a VewLux plate reader.

Cellular tumor antigen p53 (Homo sapiens), sequence (P04637 whole entry, looked up): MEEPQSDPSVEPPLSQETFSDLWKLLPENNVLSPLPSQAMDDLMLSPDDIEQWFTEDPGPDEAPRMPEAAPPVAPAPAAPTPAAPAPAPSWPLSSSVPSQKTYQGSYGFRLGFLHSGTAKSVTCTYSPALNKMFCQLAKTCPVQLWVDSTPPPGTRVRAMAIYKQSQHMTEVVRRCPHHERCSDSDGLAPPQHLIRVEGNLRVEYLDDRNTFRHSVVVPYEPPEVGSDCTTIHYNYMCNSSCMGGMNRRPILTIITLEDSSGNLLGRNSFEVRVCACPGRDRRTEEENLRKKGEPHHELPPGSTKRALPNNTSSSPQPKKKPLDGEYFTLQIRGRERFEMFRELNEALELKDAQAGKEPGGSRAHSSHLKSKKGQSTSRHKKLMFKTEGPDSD

Q: How did the AC50 turn out when `O=P(OCC(Br)CBr)(OCC(Br)CBr)OCC(Br)CBr` (stereo not given) was run?
A: 80.2 µM (active)

Q: And the outcome?
A: inactive

Q: How did the outcome turn out when `c1ccc2c(c1)sc1ccccc12` was run?
A: inactive

Q: How did the outcome turn out when `O=c1[nH]c2ccccc2c(=O)o1` was run?
A: inactive

Q: Which results are given for `C=CC(=O)OCC(CC)(COC(=O)C=C)COC(=O)C=C`?
A: AC50: 86.6 µM (active); outcome: inactive

Q: How did the outcome turn out when `c1ccc(OP(Oc2ccccc2)Oc2ccccc2)cc1` was run?
A: inactive

Q: `c1nc[nH]n1` was tested. Which outcome did it give?
A: inactive

Q: `CNC(=O)Oc1ccc(N(C)C)c(C)c1` was tested. Which outcome did it give?
A: inactive

Q: With `CCCCc1ccc(O)cc1` as the compound, how does the outcome read?
A: inactive

Q: `CC(C)Nc1ccc(Nc2ccccc2)cc1` was tested. Which outcome did it give?
A: inactive

Q: And the AC50?
A: 14.6 µM (active) and 23.1 µM (active)

Q: How did the outcome turn out when `O=[N+]([O-])c1ccccc1` was run?
A: inactive

Q: For `CCOP(=S)(OCC)SCn1nnc2ccccc2c1=O`, which outcome is on record?
A: inactive

Q: How did the outcome turn out when `CCC1(c2ccccc2)C(=O)N=C(O)NC1=O` (stereo not given) was run?
A: inactive

Q: `CC1(C)CN=C(NN=C(/C=C/c2ccc(C(F)(F)F)cc2)/C=C/c2ccc(C(F)(F)F)cc2)NC1` was tested. Which AC50 did it give?
A: 20.6 µM (active)

Q: How did the outcome turn out when `CCOP(=S)(NC(C)C)Oc1ccccc1C(=O)OC(C)C` (stereo not given) was run?
A: inactive

Q: `OCC1CO1` (stereo not given) was tested. Which outcome did it give?
A: inactive

Q: For `CCCN(CCC)c1c([N+](=O)[O-])cc(C(C)C)cc1[N+](=O)[O-]`, which outcome is on record?
A: inactive

Q: With `Nc1ccc2ccccc2c1` as the compound, how does the outcome read?
A: inactive

Q: Which outcome does the source give for `CCOS(=O)(=O)OCC` here?
A: inactive

Q: With `Cc1ccc(N)cc1N` as the compound, how does the outcome read?
A: inactive

Q: With `Cc1cccc(N)c1` as the compound, how does the outcome read?
A: inactive

Q: With `O=S(=O)(c1ccc(O)cc1)c1ccc(O)cc1` as the compound, how does the outcome read?
A: inactive

Q: Which outcome does the source give for `O=C(CBr)OCc1ccccc1` here?
A: inactive

Q: For `CCCCOCCOP(=O)(OCCOCCCC)OCCOCCCC`, which outcome is on record?
A: inactive

Q: `O=P(Oc1ccccc1)(Oc1ccccc1)Oc1ccccc1` was tested. Which outcome did it give?
A: inactive

Q: Which outcome does the source give for `O=S1(=O)OCC2C(CO1)C1(Cl)C(Cl)=C(Cl)C2(Cl)C1(Cl)Cl` (stereo not given) here?
A: inactive

Q: With `O=P1(N(CCCl)CCCl)NCCCO1` (stereo not given) as the compound, how does the outcome read?
A: inactive

Q: For `C=C(C)C(=O)OCC1CO1` (stereo not given), which outcome is on record?
A: inactive

Q: Which outcome does the source give for `CCCCN(CCCC)N=O` here?
A: inactive

Q: How did the outcome turn out when `FC(F)(F)c1ccc(Cl)cc1` was run?
A: inactive

Q: `Cc1c([N+](=O)[O-])cc2c(c1[N+](=O)[O-])C(C)(C)CC2(C)C` was tested. Which outcome did it give?
A: inactive

Q: Which outcome does the source give for `[N-]=[N+]=[N-]` here?
A: inactive

Q: For `CC(=O)CCc1ccc2c(c1)OCO2`, which outcome is on record?
A: inactive

Q: With `CCC(C)(C)c1ccc(O)cc1` as the compound, how does the outcome read?
A: inactive

Q: `CCCCN(CC)C(=O)SCCC` was tested. Which outcome did it give?
A: inactive

Q: `CC(Cc1ccc(OCC(=O)O)cc1)NCC(O)c1csc(C(F)(F)F)n1` (stereo not given) was tested. Which outcome did it give?
A: inactive

Q: How did the outcome turn out when `c1ccc2c(c1)Nc1ccccc1S2` was run?
A: inactive

Q: Which AC50 does the source give for `CC1=C(C(=O)Nc2ccccc2)S(=O)(=O)CCO1` here?
A: 22.1 µM (active)
